Screening data: PubChem, National Center for Advancing Translational Sciences (NCATS)
KB-3-1 tox: KB-3-1 parental cell cytotoxicity. KB-3-1 viability, CellTiter-Glo ATP luminescence, 72 h. Potency, µM (highest dose often 46.1 µM), usual class: cytotoxic. 400,000 compounds, 1.4% hits. AID 1347075; also: nearly all actives have a fitted effect of over 60% in size
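Screening of KB-3-1 cells (DMEM, 10% FBS, phenol-red free) ran from lowest to highest compound concentration; after 72 h at 37 °C viability was read luminescently and curves fitted.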
HT1080 IDH1KD tx: HT-1080 IDH1 knockdown cell toxicity (counter line) | Potency, µM (top dose mostly 46.1 µM), without a hit: at the top dose activity, negative = toxicity, actives largely listed as cytotoxic | 360,000 compounds, 2% hits | HT-1080 IDH1 knockdown viability, ATP luminescence, 48 h;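 also: 0% = DMSO wells and -100% = cell-free medium wells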
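Assay cells: HT-1080 with IDH1 knockdown, 750 per well, RPMI/5% FBS. Exposure: 48 h at 37 °C following 2 h pre-incubation. Read: CellTiter-Glo luminescence; fitted concentration-response, curve class assigned.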
HT1080NT lethal: kills 2HG-producing HT-1080-NT fibrosarcoma cells. HT-1080-NT fibrosarcoma viability, CellTiter-Glo ATP luminescence, 48 h. Potency, µM (series often up to 46.1 µM), for inactives: at the highest dose activity, negative = less viability, hits mostly cytotoxic. 360,000 compounds, 1.6% hits. AID 686970;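 also: NT is the 2HG producing partner of a matched IDH1 knockdown line; 0% = DMSO-treated cells and -100% = media-only wells without cells; nearly all actives have a fitted effect of over 55% in size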
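750 cells/well, RPMI + 5% FBS; 2 h settle, compound pin-transfer, 48 h at 37 degrees C. CellTiter-Glo 10 min RT, luminescence. Normalized to DMSO and media-only wells.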
KB-V1 MDR tox: kills drug-selected multidrug resistant KB-V1 cells. KB-V1 MDR cells viability, CellTiter-Glo, 72 h. Potency, µM (series often up to 46.1 µM), actives largely listed as cytotoxic. 400,000 compounds, 3.4% hits. AID 1347076; also: nearly all actives have a fitted effect of over 60% in size
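Following 72 h at 37 degrees C with compound, KB-V1 cell viability was read by CellTiter-Glo luminescence, medium being phenol-red-free DMEM plus 10% FBS; concentration-response parameters came from normalized, curve-fitted qHTS data.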
DT40 TDP1 CPT: DT40-hTDP1 cell growth loss with CPT. AID 686979. chicken DT40 Tdp1-/-;hTDP1 cells + 20 nM CPT, ATP luminescence, 48 h. 420,000 compounds, 12% hits. Potency, µM (series often up to 46.2 µM), without a hit: at the top dose activity change, negative = growth inhibition, actives largely listed as inhibitors; also: nearly all actives have a fitted effect of over 55% in size
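Chicken DT40 Tdp1-/- cells complemented with human TDP1, 400 cells/well, exposed to compounds plus 20 nM camptothecin for at least 48 h at 37 C; viability read as ATP content by CellTiter-Glo luminescence.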
DT40 TDP1 no CPT: qHTS for Inhibitors of human tyrosyl-DNA phosphodiesterase 1 (TDP1): qHTS in cells in absence of CPT; DT40 Tdp1-/- hTDP1 cells, no CPT, ATP luminescence, 48 h; Potency, µM (titrated, usually from 46.2 µM), without a hit: at the top dose activity change, negative = growth inhibition, actives largely listed as inhibitors; 420,000 compounds, 15% hits; AID 686978, 2013; also: nearly all actives have a fitted effect of over 55% in size
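Camptothecin absent (DMSO only). Human TDP1-complemented DT40 knockout cells, 400 cells/well, 37 °C for minimum 48 hr; ATP measured via CellTiter-Glo, 30 min dark incubation, luminescence.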
Starred values were filed as active, the others as inactive; i = inactive; ? = inconclusive; . = no result given; ! = a repeat was not active; [ ] = another dose, or the depositor's remark. This is a sample that favours compounds with a hit; in the whole collection about 19% have one here. Calls follow the shape of the dose curve; as a rule, active = well fitted curve in the direction sought with a large enough effect; inconclusive = small, poorly fitted or top-dose-only effect, or another doubt; inactive = no such curve, though single readings can be large; an effect the other way counts as inactive or inconclusive. Unless noted, % is scaled to controls: 0 for no effect and ±100 for the full control effect; potency is read from the fitted curve at half-maximal effect.

SMILES | KB-3-1 tox | HT1080 IDH1KD tx | HT1080NT lethal | KB-V1 MDR tox | DT40 TDP1 CPT | DT40 TDP1 no CPT
CCOC(=O)C1CCCN(C(=O)Cc2ccc(OC)c(OC)c2)CC1 (stereo not drawn) | ? | 3% | 12% | 21µM* | -14% | ?
CCSC1=NC2(CCN(C(=O)NC3CCCCC3)CC2)N=C1c1ccc(C)c(C)c1 | ? | . | . | i | -7% | -1%
O=C(Nc1cccc(-c2csc(Nc3ccc(Cl)cc3)n2)c1)c1cccc(C(F)(F)F)c1 | ? | ? | ? | i | ? | 21µM*
CCn1c(-c2cccc(OC)c2)nc2cc(NC(C)=O)cc(C(=O)N3CCCC(C(C)=O)C3)c21 (stereo not drawn) | . | . | . | . | 16% | -7%
COc1ccc(Nc2cc(C(=O)NCCCN(C)C3CCCCC3)c3ccccc3n2)cc1 | i | . | . | i | 15µM* | 21µM*
COc1ccc(C)cc1NC(=O)c1nnn(Cc2cc(C)ccc2C)c1N | i | ? | -25% | i | ? | ?
CCOc1ccc(N2CC(NC(=O)/C=C\c3ccc4c(c3)OCO4)CC2=O)cc1 (stereo not drawn) | . | . | . | . | -17% | 2%
C/C(Cn1cnc([N+](=O)[O-])n1)=N\NC(=O)c1ccc(F)cc1 | i | 2% | 10% | i | 7% | -16%
CN1CCc2c(sc(/N=C/c3cc(C(C)(C)C)ccc3O)c2C#N)C1 | i | 13% | 16% | i | -5% | -5%
Cc1ccc(OCCCCNC(C)(C)C)c([N+](=O)[O-])c1 | i | -1% | -2% | 23µM* | ? | ?
CNc1ccc(Br)cc(C(=O)/C=C/c2ccc(OC)cc2OC)c1=O | i | -17% | -7% | ? | 9.2µM* | 15µM*
COc1ccc(C2CC(=O)c3c([nH]c(C(=O)OCc4ccccc4)c3C)C2)cc1 (stereo not drawn) | i | . | . | ? | 12µM* | ?
CCOC(=O)c1cnc(SC2CC(=O)N(c3ccc(C)cc3)C2=O)nc1N (stereo not drawn) | i | -1% | 9% | ? | 3.3µM* | 4.1µM*
O=c1c2ccccc2n2c(-c3ccc(F)c(F)c3)nnc2n1CCc1ccccc1 | i | . | . | i | ? | ?
OC(c1ccc2c(c1)CN(Cc1ccc3nsnc3c1)CCO2)C1CCCCC1 (stereo not drawn) | . | . | . | . | 5% | -4%
CCOC(=O)c1ccc(NC(=O)Cn2nc(C)c3nn(-c4ccc(Cl)cc4)c(C)c3c2=O)cc1 | . | . | . | . | -20% | ?
O=C(Cc1ccccc1F)Nc1nc(-c2ccc(F)cc2)cs1 | i | ? | ? | ? | 8.2µM* | 5.8µM*
Cc1ccc(S(=O)(=O)c2c(C)cc(C)nc2Cl)cc1 | i | -1% | 0% | 13µM* | 6% | 3%
CS(=O)(=O)N1CCN(c2ccc(NC(=O)c3ccc(-c4ccc(Cl)cc4)o3)cc2)CC1 | i | -14% | -29% | i | ? | ?
Cc1cc(C(=O)N/N=C/c2ccc(C)o2)c2ccccc2n1 | 1.3µM* | ? | 3.3µM* | ? | 1.5µM* | 1.3µM*
O=C(Nc1cccc(S(=O)(=O)N2CCCCCC2)c1)c1ccc(=O)[nH]c1 | i | 3% | 10% | i | ? | 18µM*
CCOC(=O)c1c(N)sc2c1CCN(Cc1ccccc1)C2 | 15µM*! | . | . | i | ? | 15µM*
CCOC(=O)c1ccccc1NC(=O)CSc1ccc(-c2sc(-c3ccccc3)nc2C)nn1 | i | . | . | i | ? | 18µM*
Cc1ccc(-c2nc3ccc(Cl)cn3c2Cc2cccc(F)c2)cc1 | i | ? | ? | i | 21µM* | ?
CN(C)c1ccc(N=Nc2ccc(S(=O)(=O)O)cc2)cc1 | i | . | . | i | -6% | 1%
SMILES | KB-3-1 tox | HT1080 IDH1KD tx | HT1080NT lethal | KB-V1 MDR tox | DT40 TDP1 CPT | DT40 TDP1 no CPT
Cc1cc(Nc2cccc(Cl)c2)nc(-c2ccccc2O)n1 | i | ? | -30% | i | 29µM* | ?
CC(C)(C)N1C(=O)c2ccc(C(=O)Nc3ccc(O)cc3)cc2C1=O | ? | ? | ? | 8.2µM* | ? | 16µM*
COc1cccc(-c2ccc3ncnc(NC4CCNCC4)c3c2)c1 | . | . | . | . | ? | 13µM*
CCN(CC)c1ccc(NC(=O)CN2C(=O)CSc3ncccc32)c(C)c1 | ? | -5% | -9% | ? | 5.2µM* | 7.3µM*
O=C(COc1ccc(F)cc1)Nc1ccc2nc(SCC(=O)N3CCOCC3)sc2c1 | . | . | . | . | 10µM* | 12µM*
CC(C)NCC(O)Cn1c2c(c3ccccc31)CCc1c-2cnn1-c1ccccc1 (stereo not drawn) | 16µM* | -12%[9.24 µM] | ? | 21µM* | 3.7µM* | 5.8µM*
COC(=O)c1cc(OC)c(OC)c(OC)c1NC(=O)c1cc(=O)n(C)c(=O)n1C | i | . | . | i | 3% | -4%
Cc1ccc(C)n1-c1ccc(C(=O)Nc2ccccc2)cc1 | i | 0% | -5% | i | ? | 26µM*
Cc1cc(C)c(NC(=O)CN2c3ccccc3S(=O)(=O)c3ccccc32)c(C)c1 | i | . | . | i | -10% | -8%
CCn1cc(C(=O)N2CCN(c3ccccc3)CC2)c(=O)c2cc(S(=O)(=O)N3CCCC3)ccc21 | i | . | . | i | -14% | -18%
O=C(CN1CCN(Cc2ccc3c(c2)OCO3)CC1)Nc1ccc2c(c1)OCO2 | i | 1% | -2% | i | -18% | -3%
CC(=O)Nc1sc(C)c(C)c1C(=O)OCC(=O)Nc1cccc(C)c1 | ? | 12% | 7% | i | 16µM* | 16µM*
COc1ccc2nc(NC(=O)Nc3cccc4ccccc34)sc2c1 | i | ? | ? | i | ? | 18µM*
O=C(c1ccccc1Br)N1CCC(c2nc3ccccc3s2)CC1 | i | -1% | -3% | i | ? | 29µM*
O=C(c1ccc(Cl)c(Cl)c1)N1CCC(=O)N([C@H](COCc2ccc(Cl)cc2)Cc2ccccc2)CC1 | ? | 26µM* | ? | 21µM* | ? | 23µM*
Cc1nnc(SCC(=O)Nc2nc(-c3ccc(F)cc3)cs2)[nH]c1=O | i | 13% | 10% | i | -1% | -1%
CC(C)(C)C(=O)Nc1ccccc1C(=O)OCc1cc(=O)n2ccsc2n1 | i | . | . | ? | -1% | -3%
